The supplement of paper PMC7156485
± gives the standard deviation of the averaged measurements.

test system: TDF; experiment: cell number relative to DMSO (% of DMSO); higher = more cells (less growth inhibition / toxicity); details: concentration: 10 µM; 24 h
Outline: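 In 384-well plates holding 800 HCC1569 or TDF cells per well in RPMI with 10% FBS, compounds were tested at 10 µM for 24 h at 37 °C in triplicate. Fixation used 3.7% formaldehyde. Staining used a rabbit anti-H1.0 antibody with an AlexaFluor 647 secondary, plus DAPI. Each value, H1.0 nuclear intensity or cell number, is a median of replicates shown as percent of the plate control, and HCC1569 values were smoothed for positional effects.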
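Note: TDF denotes transformed human dermal fibroblasts of mesenchymal origin.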

Compound | cell number
C=CC[C@H](N)C(=O)O [L-allylglycine] | 99.3
Oc1ccc(O)cc1 [Hydroquinone] | 76.8 ± 3.5
Cc1cc(Nc2nc(NC(C)c3ccc(F)cc3)c(C#N)cc2F)n[nH]1 (stereo not given) | 28
Cn1c(=O)c2c(ncn2CC2OCCO2)n(C)c1=O [Doxofylline] | 106
O=C(O)c1cccnc1C(=O)O [Quinolinic acid] | 102
COc1c(O)cc2c(c1O)C1OC(CO)C(O)C(O)C1OC2=O (stereo not given) [Bergenin] | 107
N#CC(=C(N)Sc1ccc(N)cc1)c1ccccc1C(F)(F)F | 115
COc1ccc(CN2CCN(C(c3ccc(F)cc3)c3ccc(F)cc3)CC2)c(OC)c1OC [Lomerizine] | 98.8
COc1cc2c(cc1-c1c(C)noc1C)ncc1[nH]c(=O)n([C@H](C)c3ccccn3)c12 | 66.3
CCCCCCC=CCCCCCCCCCC(=O)O [11(Z)-Octadecenoic acid] | 101
Fc1ccc(C2CCNCC2COc2ccc3c(c2)OCO3)cc1 (stereo not given) [Paroxetine] | 99.3
O=c1[nH]c2cc([N+](=O)[O-])c([N+](=O)[O-])cc2[nH]c1=O | 111
COC(=O)C1C2CC3c4[nH]c5cc(OC)ccc5c4CCN3CC2CC(OC(=O)c2cc(OC)c(OC)c(OC)c2)C1OC (stereo not given) [Reserpine] | 86.3
CC(C)(C)C(=O)OCOC(=O)[C@@H]1N2C(=O)[C@@H](/N=C/N3CCCCCC3)[C@H]2SC1(C)C | 93.4
CC(C)(CO)Cc1cc(C(C)(C)C)c(O)c(C(C)(C)C)c1 | 106
